From PubChem BioAssay (Tox21)
Several values for one entry are separate records, joined by “and”; a condition that tells them apart may be missing. Identical values can stand only once. Inconclusive results are not listed. Activity calls are given as the source filed them. Unless noted, calls come from the whole dose curve; as a rule, active = well fitted curve in the direction sought with a large enough effect in the repeat runs; inconclusive = weak or mixed curves; inactive = no such curve, though single readings can be large; an effect the other way counts as inactive or inconclusive.

Columns and labels:
[1] = target: Thyrotropin receptor (Homo sapiens) (UniProt P16473); assay: qHTS assay to identify small molecule agonists of the thyroid stimulating hormone receptor (TSHR) signaling pathway (AID 1224843; calls by dose curve; note: nearly all actives have a fitted effect of over 45% in size; note: potency is the fitted concentration of half-maximal effect)
Sequence of Thyrotropin receptor (Homo sapiens) (P16473 whole entry, looked up): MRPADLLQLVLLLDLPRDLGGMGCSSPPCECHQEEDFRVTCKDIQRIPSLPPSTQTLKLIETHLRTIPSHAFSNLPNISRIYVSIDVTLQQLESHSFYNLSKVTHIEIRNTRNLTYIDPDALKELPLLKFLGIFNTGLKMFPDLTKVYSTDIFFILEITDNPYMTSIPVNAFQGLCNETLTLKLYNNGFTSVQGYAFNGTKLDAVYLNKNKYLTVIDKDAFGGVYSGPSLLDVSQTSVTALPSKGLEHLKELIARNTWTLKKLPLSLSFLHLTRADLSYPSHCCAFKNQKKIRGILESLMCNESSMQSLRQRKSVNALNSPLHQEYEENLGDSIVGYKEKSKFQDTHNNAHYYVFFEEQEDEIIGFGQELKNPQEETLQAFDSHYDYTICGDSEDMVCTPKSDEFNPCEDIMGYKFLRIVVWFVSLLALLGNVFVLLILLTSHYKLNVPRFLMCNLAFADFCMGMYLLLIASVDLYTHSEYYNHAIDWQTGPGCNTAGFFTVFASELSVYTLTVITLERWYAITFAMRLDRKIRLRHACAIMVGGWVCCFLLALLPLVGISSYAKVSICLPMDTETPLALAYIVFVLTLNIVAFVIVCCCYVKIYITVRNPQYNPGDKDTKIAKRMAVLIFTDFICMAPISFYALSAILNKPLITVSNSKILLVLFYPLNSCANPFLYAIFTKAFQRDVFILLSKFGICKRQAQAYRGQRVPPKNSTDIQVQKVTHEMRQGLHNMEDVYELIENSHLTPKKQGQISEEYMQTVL
In short: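 Compounds are titrated over 15 concentrations, in triplicate, onto TSHR-HEK293 cells seeded at 800/well. Plates sit 30 min at room temperature before cAMP-d2 and anti-cAMP cryptate are added; signal is read after a further hour.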

[2] = qHTS assay to identify small molecule agonists of the hypoxia (HIF-1) signaling pathway - cell viability counter screen (AID 1224844; calls by dose curve; note: nearly all actives have a fitted effect of over 50% in size; note: potency is the fitted concentration of half-maximal effect)
In short: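 Same wells as the HIF-1 reporter screen; ME-180 cells carrying HRE-bla, 17 hr treatment at 37C; CellTiter-Glo luminescence read after 30 min at room temperature.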

[3] = qHTS assay to identify small molecule agonists of H2AX (AID 1224845; active = well fitted activation curve with a large enough effect in the signal ratio in the repeat runs, not every such curve was filed as active; the % refers to the signal ratio; note: potency is the fitted concentration of half-maximal effect)
In short: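 Wild-type CHO-K1 cells plated overnight, then exposed 3 hr at 37C to compounds at 15 concentrations (0.76% DMSO). Lysed, then HTRF anti-pH2AX(S139)-cryptate/anti-H2AX-d2 detection after 24 hr at room temperature; emissions 665 and 620 nm.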

[4] = qHTS assay to identify small molecule agonists of the hypoxia (HIF-1) signaling pathway (AID 1224846; active = well fitted activation curve with a large enough effect in the signal ratio in the repeat runs, not every such curve was filed as active; the % refers to the signal ratio)
In short: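 In ME-180 cells bearing an HRE-bla construct, 17 h treatment with DMSO-dissolved compounds at 37C was followed by CCF4-AM loading to quantify reporter induction.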

[5] = qHTS assay to identify small molecule antagonists of the estrogen related receptor (ERR) signaling pathway from Tox21 library (AID 1224848); note: nearly all actives have a fitted effect of over 50% in size; note: potency is the fitted concentration of half-maximal effect
In short: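 First, 2,000 ERR cells per well were plated and held 6 h at 37 C/5% CO2. Next, compounds in DMSO were pinned in and left 18 h at 37 C. Finally, ONE-Glo was added and luminescence read after 30 min at room temperature.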

[6] = qHTS assay to identify small molecule agonists of the estrogen related receptor (ERR) signaling pathway from Tox21 library (AID 1224849; calls by dose curve; note: nearly all actives have a fitted effect of over 15% in size); details: ERR reporter cell line, ONE-Glo luciferase, 18 h; at 92.4 µM (top of the series) unless noted
In short: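 Reporter cells (ERR, NTP source) treated with Tox21 10K compounds 18 h, 37 C. Readout: ONE-Glo luminescence, 30 min RT.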

[7] = qHTS RealTime-Glo MT Cell Viability Assay in HepG2 cells - 24 hour (AID 1224867); note: nearly all actives have a fitted effect of over 50% in size; note: potency is the fitted concentration of half-maximal effect
In short: (§1)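 Cells + NanoLuc/prosubstrate dispensed (600 cells/well) → 5 h at 37 C/5% CO2 → compounds in DMSO transferred → 40 h incubation at 37 C, luminescence read at 0, 8, 16, 24, 32, 40 h.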

[8] = qHTS RealTime-Glo MT Cell Viability Assay in HEK293 cells - 32 hour (AID 1224868); note: nearly all actives have a fitted effect of over 50% in size; note: potency is the fitted concentration of half-maximal effect; for activity change, negative = cytotoxic: top concentration of the series differs between compounds
In short: (§2)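 Tox21 10K qHTS, HEK293, 600 cells/well, RealTime-Glo reagent co-dispensed with cells; 5 h preincubation, compound by pintool, 37 C, luminescence at 0–40 h.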

[9] = A CellTox Green Cytotoxicity Assay to monitor cytotoxicity in HEK293 cells - 0 hour (AID 1224869); note: nearly all actives have a fitted effect of over 50% in size
In short: (§3)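 Homogeneous no-lysis format: HEK293 cell suspension mixed with CellTox Green reagent, seeded, incubated 5 h at 37 C/5% CO2, then dosed by pintool with compound in DMSO.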

[10] = qHTS RealTime-Glo MT Cell Viability Assay in HepG2 cells - 40 hour (AID 1224870); note: nearly all actives have a fitted effect of over 50% in size; note: potency is the fitted concentration of half-maximal effect
In short: (§4)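 HepG2 cells mixed with RealTime-Glo MT reagents (NanoLuc plus cell-permeant prosubstrate) were seeded at 600 cells/well, incubated 5 h at 37 C/5% CO2, then pinned with compounds in DMSO; nonlytic luminescence tracked viability during 40 h treatment.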

[11] = A CellTox Green Cytotoxicity Assay to monitor cytotoxicity in HEK293 cells - 40 hour (AID 1224871); note: nearly all actives have a fitted effect of over 45% in size; note: potency is the fitted concentration of half-maximal effect
In short: as §3

[12] = qHTS RealTime-Glo MT Cell Viability Assay in HEK293 cells - 16 hour (AID 1224872); note: nearly all actives have a fitted effect of over 50% in size; note: potency is the fitted concentration of half-maximal effect; for activity change, negative = cytotoxicity: top concentration of the series differs between compounds
In short: as §2

[13] = qHTS RealTime-Glo MT Cell Viability Assay in HepG2 cells - 8 hour (AID 1224873); note: nearly all actives have a fitted effect of over 55% in size
In short: as §4

[14] = qHTS RealTime-Glo MT Cell Viability Assay in HEK293 cells - 40 hour (AID 1224874); details: RealTime-Glo luminescence; max response: hits give low values; note: nearly all actives have a fitted effect of over 50% in size; note: potency is the fitted concentration of half-maximal effect
In short: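 Measured as luminescence from the same continuously cultured HEK293 wells at successive time points (0, 8, 16, 24, 32, 40 h) after compound addition. Reagent present from seeding; dosing at 5 h; incubation 37 C.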

[15] = A CellTox Green Cytotoxicity Assay to monitor cytotoxicity in HEK293 cells - 24 hour (AID 1224875); note: nearly all actives have a fitted effect of over 45% in size
In short: as §3

[16] = A CellTox Green Cytotoxicity Assay to monitor cytotoxicity in HepG2 cells - 16 hour (AID 1224876); note: nearly all actives have a fitted effect of over 45% in size
In short: (§5)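 Fluorescent DNA-binding dye, 600 HepG2 cells/well, 5 h preincubation then compound in DMSO; same plates read at 0–40 h, 37 C.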

[17] = qHTS RealTime-Glo MT Cell Viability Assay in HepG2 cells - 32 hour (AID 1224877); note: nearly all actives have a fitted effect of over 55% in size; note: potency is the fitted concentration of half-maximal effect
In short: as §1

[18] = A CellTox Green Cytotoxicity Assay to monitor cytotoxicity in HepG2 cells - 24 hour (AID 1224878); note: nearly all actives have a fitted effect of over 45% in size
In short: as §5

[19] = A CellTox Green Cytotoxicity Assay to monitor cytotoxicity in HepG2 cells - 40 hour (AID 1224879); note: nearly all actives have a fitted effect of over 40% in size; note: potency is the fitted concentration of half-maximal effect
In short: as §5

[20] = qHTS assay to identify small molecule agonists of H2AX - cell viability counter screen (AID 1224847; calls by dose curve; note: nearly all actives have a fitted effect of over 30% in size; note: potency is the fitted concentration of half-maximal effect; for activity change, negative = cytotoxicity: top concentration of the series differs between compounds)
In short: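 Cytotoxicity counter screen in wild-type CHO-K1 cells: a 3 hr compound treatment at 37C across 15 concentrations, followed by CellTiter-Glo luminescence to gauge viable cells.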
% is set by controls: 0 for no effect and ±100 for the full control effect.

Clc1cccc(SC2CCNCC2)n1
inactive: Potency [1] | Potency [2] | Potency [3] | outcome [4] | Potency [5] | activity change, positive = activation [6] 0.887% [at 42.5 µM] | Potency [7] | Potency [8] | Potency [9] | Potency [10] | Potency [11] | Potency [12] | Potency [13] | max response [14] 1.39% | Potency [15] | Potency [16] | Potency [17] | Potency [18] | Potency [19]

C=CC(C)=O
inactive: Potency [1] | Potency [2] | Potency [3] | outcome [4] | Potency [5] | activity change, positive = activation [6] -0.611% | Potency [7] | Potency [8] | Potency [9] | Potency [11] | Potency [12] | Potency [13] | max response [14] 4.78% | Potency [15] | Potency [16] | Potency [17] | Potency [18] | Potency [19]

NCC(CC(=O)O)c1ccc(Cl)cc1 (configuration not stated)
inactive: activation [1] 16.4% [at 0.349 µM] | activity change, negative = cytotoxicity [2] -2.38% [at 0.29 µM] | activation (H2AX phosphorylation) [3] 0.429% [at 0.582 µM] | activity change, negative = cytotoxicity [20] -1.04% [at 0.582 µM] | activity, negative = inhibition [5] 4.98% [at 0.349 µM] | activity change, positive = activation [6] 2.78% [at 0.349 µM] | activity change, negative = cytotoxicity [7] -0.0323% [at 0.29 µM] | activity change, negative = cytotoxic [8] 7.97% [at 0.29 µM] | cytotoxicity [9] -11.1% [at 0.29 µM] | activity change, negative = cytotoxic [10] -1.34% [at 0.29 µM] | cytotoxicity increase [11] -18.6% [at 0.29 µM] | activity change, negative = cytotoxicity [12] 0.531% [at 0.29 µM] | viability change, negative = cytotoxic [13] 0.906% [at 0.29 µM] | max response [14] 8.41% | activity change [15] -19.1% [at 0.29 µM, hits give high values] | cytotoxicity increase [16] -3.17% [at 0.29 µM] | activity change, negative = cytotoxic [17] -0.345% [at 0.29 µM] | cytotoxicity [18] -3.56% [at 0.29 µM] | cytotoxicity increase [19] -9.33% [at 0.29 µM]

CN1C(=O)NC(=O)C(C)(C2=CCCCC2)C1=O (configuration not stated)
inactive: Potency [1] | Potency [2] | Potency [3] | outcome [4] | Potency [7] | Potency [8] | Potency [9] | Potency [10] | Potency [11] | Potency [12] | Potency [13] | max response [14] 11.8% | Potency [15] | Potency [16] | Potency [17] | Potency [18] | Potency [19]

CCCCNP(N)(N)=S
inactive: Potency [1] | Potency [2] | Potency [3] | outcome [4] | Potency [20] | Potency [7] | Potency [8] | Potency [9] | Potency [10] | Potency [12] | Potency [13] | max response [14] 0.198% | Potency [15] | Potency [16] | Potency [17] | Potency [18] | Potency [19]

C[C@H]1CNCCc2ccc(Cl)cc21
inactive: Potency [1] | Potency [2] | Potency [3] | Potency [20] | Potency [5] | activity change, positive = activation [6] -0.2% [at 42.5 µM] | Potency [7] | Potency [8] | Potency [9] | Potency [10] | Potency [11] | Potency [12] | Potency [13] | max response [14] -6.61% | Potency [15] | Potency [16] | Potency [17] | Potency [18] | Potency [19]

N#CCc1ccccc1
inactive: Potency [1] | Potency [2] | Potency [3] | outcome [4] | Potency [7] | Potency [8] | Potency [9] | Potency [11] | Potency [12] | Potency [13] | max response [14] 2.97% | Potency [15] | Potency [16] | Potency [17] | Potency [18]

NNC(=O)c1cccnc1
inactive: Potency [1] | Potency [2] | Potency [3] | outcome [4] | Potency [20] | Potency [7] | Potency [8] | Potency [9] | Potency [11] | Potency [12] | Potency [13] | max response [14] 12.4% | Potency [15] | Potency [16] | Potency [17] | Potency [18] | Potency [19]

CCCN(CCCl)c1c([N+](=O)[O-])cc(C(F)(F)F)cc1[N+](=O)[O-]
inactive: Potency [2] | Potency [3] | outcome [4] | Potency [5] | activity change, positive = activation [6] -4.52% | Potency [7] | Potency [8] | Potency [9] | Potency [10] | Potency [11] | Potency [13] | max response [14] 1.89% | Potency [15] | Potency [16] | Potency [17] | Potency [18] | Potency [19]
active: Potency [1] 1.93 µM

N#CCC#N
inactive: Potency [1] | Potency [2] | outcome [4] | Potency [20] | Potency [7] | Potency [8] | Potency [9] | Potency [10] | Potency [11] | Potency [13] | max response [14] -1.97% | Potency [15] | Potency [16] | Potency [17] | Potency [18]
active: Potency [3] 89.8 µM

CCCN(CC1CC1)c1c([N+](=O)[O-])cc(C(F)(F)F)cc1[N+](=O)[O-]
active: Potency [1] 6.86 µM
inactive: Potency [2] | Potency [3] | Potency [20] | Potency [7] | Potency [8] | Potency [9] | Potency [10] | Potency [11] | Potency [13] | max response [14] 9.65% | Potency [15] | Potency [16] | Potency [17] | Potency [18] | Potency [19]

CCCCCC[N+](=O)[O-]
inactive: Potency [1] | Potency [2] | Potency [3] | Potency [20] | Potency [7] | Potency [8] | Potency [9] | Potency [10] | Potency [11] | Potency [12] | Potency [13] | max response [14] 4.3% | Potency [15] | Potency [16] | Potency [17] | Potency [18]

CCC(C)(NC(=O)c1cc(Cl)c(C)c(Cl)c1)C(=O)CCl (configuration not stated)
inactive: Potency [3] | activity change, positive = activation [6] -68.6% | Potency [9]
active: Potency [1] 43.5 µM | Potency [2] 34.9 µM | Potency [20] 114 µM | Potency [5] 9.75 µM | Potency [7] 49.3 µM | Potency [8] 19.6 µM | Potency [10] 49.3 µM | Potency [11] 43.9 µM | Potency [12] 27.7 µM | Potency [14] 13.9 µM | Potency [17] 49.3 µM | Potency [19] 49.3 µM

Brc1ccc(Oc2ccccc2)cc1
inactive: Potency [2] | Potency [3] | outcome [4] | Potency [5] | activity change, positive = activation [6] -18.4% and 0.436% | Potency [7] | Potency [8] | Potency [9] | Potency [10] | Potency [12] | Potency [13] | max response [14] 1.37% and 1.64% | Potency [16] | Potency [17] | Potency [18] | Potency [19]
active: Potency [1] 1.25 µM | Potency [11] 44.7 µM and 21.9 µM

Nc1nc(=S)[nH][nH]1
inactive: Potency [1] | Potency [2] | Potency [3] | outcome [4] | Potency [5] | activity change, positive = activation [6] 4.5% | Potency [7] | Potency [8] | Potency [9] | Potency [11] | Potency [12] | Potency [13] | max response [14] 1.62% | Potency [15] | Potency [16] | Potency [18] | Potency [19]
